Among the test systems are NCI-H23 lung; NCI-H226 lung; NCI-H322M lung; HOP-62 NSCLC; NCI-H460 lung; NCI-H522 lung; A549/ATCC NSCLC; 786-0 renal; COLO 205 colon; DU-145 prostate.
Common to all, as to test: NCI-60 one-dose screen, 48 h (100 = growth as untreated, 0 = no growth, -100 = all killed)
Holding throughout (conditions): 10 µM

Compounds without any hit were thinned out: in the full panel of roughly 83,000, 20% have a hit.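 Activity criterion: percent growth below 10, measured after cells in 96-well plates were exposed to a single compound concentration for 48 hours.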 Unmarked numbers belong to inactive results. Activity calls are given as the source filed them.

As for `Clc1ccc(/C=C2\CCCC3=C2N=C2SC=NN2C3c2ccc(Cl)cc2)cc1` (stereo not given), the growth in the assay with NCI-H23 lung was 94.8%; with NCI-H226 lung it was 107%; in the assay with NCI-H322M lung it was 96.2%; in the assay with HOP-62 NSCLC, 112%; in the assay on NCI-H460 lung, 97.2%; in the assay with NCI-H522 lung, 106%. Further, the growth in the assay with A549/ATCC NSCLC was 88.6%; in the assay with 786-0 renal, 103%; in the assay on COLO 205 colon, 113%; with DU-145 prostate it was 98.3%.
Turning to `Cn1c([N+](=O)[O-])cnc1/C=C1\Oc2cc(Cl)ccc2C1=O`, the growth was -22.8% (active) with NCI-H23 lung; 59.5% in the assay with NCI-H226 lung; 60.4% in the assay on NCI-H322M lung; 16.5% in the assay on HOP-62 NSCLC; -32.1% (active) in the assay with NCI-H460 lung; -53.8% (active) in the assay with NCI-H522 lung. The growth is 3.98% (active) with A549/ATCC NSCLC, -6.4% (active) in the assay on 786-0 renal, -52.9% (active) in the assay with COLO 205 colon and -18.3% (active) in the assay with DU-145 prostate.
Consider `COc1ccc(/C=C/C(=O)Nc2ccc(-c3nc4ccc(F)cc4s3)cc2)cc1`, for which the growth with NCI-H23 lung was 86.3%; in the assay with NCI-H226 lung, 72.3%; with NCI-H322M lung, 104%; with HOP-62 NSCLC, 109%; with NCI-H460 lung, 99.1%; in the assay on NCI-H522 lung, 85.5%. The growth is 94% in the assay on A549/ATCC NSCLC, 80.6% in the assay with 786-0 renal, 110% in the assay with COLO 205 colon and 118% in the assay with DU-145 prostate.
As for `COc1ccc(N=C2C(=Nc3ccc(OC)cc3)N(c3ccc(N(C)C)cc3)C(=S)N2c2ccc(OC)cc2)cc1`, the growth in the assay on NCI-H23 lung was 90.9%; in the assay with NCI-H226 lung it was 104%; with NCI-H322M lung, 90.3%; with HOP-62 NSCLC it was 64.3%; with NCI-H460 lung it was 85%; in the assay on NCI-H522 lung, 84.8%. Further, the growth in the assay on A549/ATCC NSCLC is 90.4%; with 786-0 renal, 12.3%; in the assay with COLO 205 colon it was 109%; in the assay on DU-145 prostate it was 85.7%.
In the case of `COc1ccc2c(c1)sc1nc(-c3ccccc3)c(-c3ccc(O)c(OC)c3)n12`, the growth in the assay on NCI-H23 lung was 88.2%; with NCI-H226 lung, 94.1%; in the assay on NCI-H322M lung, 89.7%; with HOP-62 NSCLC, 79.1%; in the assay on NCI-H460 lung it was 69.8%; in the assay with NCI-H522 lung it was 76.4%. Besides, the growth with A549/ATCC NSCLC was 64.2%; in the assay with 786-0 renal, 84.9%; in the assay on COLO 205 colon it was 71.4%; in the assay with DU-145 prostate, 107%.
For `Clc1ccc(Nc2ccnc(NCCNc3ccnc4cc(Cl)ccc34)n2)cc1`, the growth in the assay on NCI-H23 lung is 47.6%; in the assay with NCI-H226 lung it was 63.3%; with NCI-H322M lung it was 20.1%; in the assay with HOP-62 NSCLC, 66.7%; in the assay with NCI-H460 lung it was 7.77% (active); with NCI-H522 lung it was -34.5% (active). The growth in the assay on A549/ATCC NSCLC was 10.8%; in the assay with 786-0 renal, -62% (active); in the assay on COLO 205 colon, -91% (active); with DU-145 prostate, 36%.
For `O=C(CNC(=O)OCc1ccccc1)NCC(=O)Oc1ccc([N+](=O)[O-])cc1`, the growth with NCI-H23 lung was 102%; with NCI-H226 lung it was 99%; with NCI-H322M lung it was 107%; in the assay on HOP-62 NSCLC it was 107%; in the assay with NCI-H460 lung, 101%; in the assay with NCI-H522 lung, 89.6%. The growth is 23.6% in the assay on A549/ATCC NSCLC, 103% in the assay with 786-0 renal, 99.2% in the assay on COLO 205 colon and 111% with DU-145 prostate.
Regarding `Nc1ccc2c(c1)Cc1cc(N)c(Br)cc1-2`, the growth is 92.1% with NCI-H23 lung; 106% with NCI-H226 lung; 113% in the assay with NCI-H322M lung; 93.4% in the assay on HOP-62 NSCLC; 97% in the assay with NCI-H460 lung; 96.7% in the assay with NCI-H522 lung. In addition, the growth in the assay on A549/ATCC NSCLC was 100%; in the assay on 786-0 renal it was 120%; in the assay on COLO 205 colon, 107%; with DU-145 prostate it was 121%.
In the case of `Cc1ccc(C)c(C(O)(c2cc(C)ccc2C)C2(O)CCCCC2)c1`, the growth in the assay on NCI-H23 lung is 88.5%; in the assay with NCI-H226 lung, 82.7%; in the assay on NCI-H322M lung it was 104%; in the assay with HOP-62 NSCLC it was 112%; in the assay on NCI-H460 lung, 95.7%; in the assay on NCI-H522 lung it was 61.4%. Besides, the growth in the assay on A549/ATCC NSCLC is 92.9%; with 786-0 renal, 90.6%; with COLO 205 colon it was 96.7%; in the assay with DU-145 prostate it was 104%.
As for `COc1ccc2c(c1)sc1nc(-c3ccccc3)c(-c3ccsc3)n12`, the growth is 36% with NCI-H23 lung; 55.8% in the assay with NCI-H226 lung; 53.4% in the assay with NCI-H322M lung; 36.8% with HOP-62 NSCLC; 7.9% (active) in the assay with NCI-H460 lung; -13.4% (active) in the assay with NCI-H522 lung. In addition, the growth was 31.1% in the assay on A549/ATCC NSCLC, 57.5% in the assay with 786-0 renal, 3.28% (active) in the assay on COLO 205 colon and 3.69% (active) in the assay on DU-145 prostate.
As to `Cn1c(N)c(N=Nc2ccc(S(=O)(=O)Nc3nccs3)cc2)c(=O)n(C)c1=O`, the growth is 94% in the assay on NCI-H23 lung; 104% in the assay on NCI-H226 lung; 92.9% in the assay on NCI-H322M lung; 105% with HOP-62 NSCLC; 109% in the assay on NCI-H460 lung; 82.2% in the assay with NCI-H522 lung. The growth in the assay on A549/ATCC NSCLC is 105%; in the assay with 786-0 renal it was 98.1%; in the assay with COLO 205 colon, 105%; in the assay with DU-145 prostate it was 106%.
In the case of `O=[N+]([O-])c1cccc(-c2ncc(-c3ccc(Cl)cc3Cl)[nH]2)c1`, the growth in the assay on NCI-H23 lung is 104%; in the assay with NCI-H226 lung, 80%; in the assay on NCI-H322M lung, 131%; with HOP-62 NSCLC, 45.8%; in the assay on NCI-H460 lung, 84.1%; in the assay with NCI-H522 lung, -14% (active). In addition, the growth in the assay on A549/ATCC NSCLC was 94.4%; in the assay with 786-0 renal, 66.8%; in the assay with COLO 205 colon, 89.4%; with DU-145 prostate it was 40%.
Consider `Nc1ncnc2[nH]c(=O)[nH]c12`, for which the growth with NCI-H23 lung was 103%; in the assay with NCI-H226 lung it was 87.7%; with NCI-H322M lung it was 103%; in the assay on HOP-62 NSCLC, 97.9%; in the assay with NCI-H460 lung, 95.5%; in the assay with NCI-H522 lung it was 105%. Also, the growth was 118% in the assay with A549/ATCC NSCLC, 102% with 786-0 renal, 132% with COLO 205 colon and 99.5% in the assay with DU-145 prostate.
For the compound `CC1CC(=O)OC(C)C1` (stereo not given), the growth is 102% with NCI-H23 lung; 93.1% with NCI-H226 lung; 103% in the assay on NCI-H322M lung; 92.2% with HOP-62 NSCLC; 104% in the assay on NCI-H460 lung; 103% in the assay on NCI-H522 lung. For the same compound, the growth in the assay on A549/ATCC NSCLC is 95.8%; with 786-0 renal it was 101%; in the assay with COLO 205 colon, 112%; in the assay on DU-145 prostate it was 111%.
